Assay results reported in PubChem BioAssay (NCI).
This is part of a sample that, as a whole, favours compounds with a hit. Of some 83,000 tested, about 20% had one in any assay.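 Single-concentration screen, 48 h exposure, 96-well plates. Endpoint: percent growth. Below 10 = active.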 Values without a mark were called inactive. Activity calls are given as the source filed them.

tested on: COLO 205 colon; experiment: NCI-60 one-dose screen, 48 h (100 = growth as untreated, 0 = no growth, -100 = all killed); conditions: 10 µM unless noted

Row | SMILES | growth
1 | CN(C)CCCNC(=O)c1cc(NC(=O)c2cc(NC(=O)c3ccc(/C=C/c4ccccc4)cc3)cn2C)cn1C | 32%
2 | CC(=O)OC[C@@]1(C)C2CC[C@]3(C)C(CC=C4C5CC(C)(C)CC[C@]5(C(=O)Nc5ccc(Br)cc5)CC[C@]43C)[C@@]2(C)C[C@@H](OC(C)=O)[C@@H]1OC(C)=O (stereo partly drawn) | 43.8%
3 | COc1ccc(NC(=O)Cn2c(O)c(N=Nc3ccc(S(N)(=O)=O)cc3)c3ccccc32)cc1 | 58.5%
4 | S=C(Nc1ccc(OCc2nc3ccccc3[nH]2)cc1)NC1CCCCC1 | 110%
5 | Cc1ccc(NC(=O)[C@]23CCC(C)(C)CC2C2=CCC4[C@@]5(C)C[C@@H](O)[C@H](O)[C@@](C)(CO)C5CC[C@@]4(C)[C@]2(C)CC3)cc1 (stereo partly drawn) | -65.9% (active)
6 | O=S(=O)(Nc1cccc(-n2cnc3cc(-c4ccc(O)cc4)ccc32)c1)C1CC1 | 25.8%
7 | Cn1cc(-c2nnc(N)nc2-c2c[nH]c3ccccc23)c2cccnc21 | 25.9%
8 | CN(C)c1ccnc(CNCCSC2(c3ccc(C(F)(F)F)cc3)c3ccccc3CCc3ccccc32)c1 | -83.7% (active)
9 | CC1=C(C(=O)OC(C)C)C(c2cccc(O)c2)NC(=S)N1 (stereo not drawn) | 107%
10 | N/N=C(\N)c1c(N)nc(=S)[nH]c1-c1ccc(Cl)cc1Cl | 120%
11 | COc1ccc2[nH]cc(-c3nnc(N)nc3-c3c[nH]c4ncc(Br)cc34)c2c1 | 132%
12 | COc1cc(C2CC(c3cc(OC)c(OC)c(OC)c3)=NN2c2ccccc2)ccc1OCc1ccc(C)cc1 (stereo not drawn) | 119%
13 | O=C(N/N=C/c1ccc(-c2ccc(O)cc2)o1)c1[nH]c2ccc(Br)cc2c1-c1ccccc1 | -54.5% (active)
